Data taken from PubChem BioAssay AID1159580 (chemical genetic matrix, 2015).
Hit rate of the full screen: of about 5,500 compounds, about 2,000 (36%) were called active. Inconclusive results (about 18%) are left out. Cut-off read from the data, not from the text of the source: active = normalized growth mostly below about 0.91 (no sharp cut-off); inconclusive = no clear call, values can overlap the other calls; inactive = mostly above about 0.92. The list shows a part of the results.

Experiment: chemical genetic growth profiling, strain panel (AID 1159580);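 note: tested at 20 µM; growth read once vehicle control cultures reached saturation at 30 °C; 1 = growth at the plate median or of vehicle wells; lower values mean less growth of the strain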
Details: growth OD
[1] = S. cerevisiae deletion strains, locus YAL040C, strain CLN3, hits give low values
[2] = S. cerevisiae deletion strains, locus YCL061C, strain MRC1 (second series), hits give low values
[3] = S. cerevisiae deletion strains, locus YDR363W, strain ESC2, hits give low values
[4] = S. cerevisiae deletion strains, locus YER002W, strain NOP16, hits give low values
[5] = S. cerevisiae deletion strains, locus YGR078C, strain PAC10, hits give low values
[6] = S. cerevisiae deletion strains, locus YGR229C, strain SMI1, hits give low values
[7] = S. cerevisiae deletion strains, locus YJR075W, strain HOC1, hits give low values
[8] = S. cerevisiae deletion strains, locus YNL128W, strain TEP1, hits give low values
[9] = S. cerevisiae deletion strains, locus YNL153C, strain GIM3, hits give low values
[10] = S. cerevisiae deletion strains, locus YNL175C, strain NOP13, hits give low values
[11] = S. cerevisiae deletion strains, locus YNL197C, strain WHI3, hits give low values
[12] = S. cerevisiae deletion strains, locus YNL224C, strain SQS1, hits give low values
[13] = S. cerevisiae deletion strains, locus YNL322C, strain KRE1, hits give low values
[14] = S. cerevisiae deletion strains, locus YOR083W, strain WHI5 (second series), hits give low values
[15] = S. cerevisiae deletion strains, locus YPL055C, strain LGE1, hits give low values
[16] = S. cerevisiae deletion strains, locus YPL241C, strain CIN2, hits give low values
[17] = S. cerevisiae deletion strains, locus YAL013W, strain DEP1, hits give low values
[18] = S. cerevisiae deletion strains, locus YDR150W, strain NUM1, hits give low values
[19] = S. cerevisiae deletion strains, locus YMR263W, strain SAP30, hits give low values
[20] = S. cerevisiae deletion strains, locus YBR229C, strain ROT2, hits give low values
[21] = S. cerevisiae deletion strains, locus YDL101C, strain DUN1, hits give low values
[22] = S. cerevisiae deletion strains, locus YEL061C, strain CIN8, hits give low values
[23] = S. cerevisiae deletion strains, locus YHR030C, strain SLT2, hits give low values
[24] = S. cerevisiae deletion strains, locus YHR087W, strain rtc3, hits give low values
[25] = S. cerevisiae deletion strains, locus YJL187C, strain SWE1, hits give low values
[26] = S. cerevisiae deletion strains, locus YJR043C, strain POL32, hits give low values
[27] = S. cerevisiae deletion strains, locus YLR039C, strain RIC1, hits give low values
[28] = S. cerevisiae deletion strains, locus YLR058C, strain SHM2 (second series), hits give low values
[29] = S. cerevisiae deletion strains, locus YLR085C, strain ARP6, hits give low values
[30] = S. cerevisiae deletion strains, locus YLR262C, strain YPT6, hits give low values
[31] = S. cerevisiae deletion strains, locus YML094W, strain GIM5, hits give low values
[32] = S. cerevisiae deletion strains, locus YMR219W, strain ESC1, hits give low values
[33] = S. cerevisiae deletion strains, locus YNL298W, strain CLA4 (second series), hits give low values
[34] = S. cerevisiae deletion strains, locus YNR030W, strain Alg12, hits give low values
[35] = S. cerevisiae deletion strains, locus YPR135W, strain CTF4, hits give low values
[36] = S. cerevisiae deletion strains, locus YCL061C, strain MRC1, hits give low values

Measured: normalized growth

CC1(C(=O)O)C2CCC(O2)C1(C)C(=O)O (stereo unspecified)
inactive: [1] 0.902 | [2] 0.984 | [3] 0.982 | [5] 0.985 | [6] 1 | [7] 1.03 | [8] 0.943 | [9] 0.886 | [13] 0.989 | [15] 1.04 | [16] 0.97
active: [4] 0.914 | [10] 0.904 | [11] 0.884 | [12] 0.914 | [14] 0.833

O=C(O)C1C2CCC(O2)C1C(=O)O (stereo unspecified)
inactive: [17] 1.04 | [1] 0.983 | [2] 1 | [18] 1 | [3] 1 | [4] 0.996 | [5] 0.985 | [7] 1.02 | [19] 0.995 | [9] 1 | [10] 1.01 | [11] 0.998 | [12] 1.02 | [14] 1.06 | [15] 1.06

CCOC(=O)c1cc(C)nc(Sc2ccccc2)c1C#N
inactive: [18] 0.852 | [22] 0.917 | [23] 0.841 | [27] 0.895 | [29] 0.787 | [30] 0.86 | [31] 0.917 | S. cerevisiae deletion strains, locus YMR307W, strain GAS1, hits give low values 0.754 | [15] 0.844 | [35] 1.12
active: [17] 0.931 | [20] 0.889 | [21] 0.897 | [5] 0.763 | [24] 0.787 | [25] 0.854 | [26] 0.91 | [7] 0.573 | S. cerevisiae deletion strains, locus YKL190W, strain CNB1, hits give low values 0.898 | [28] 0.858 | [32] 0.877 | [19] 0.907 | [9] 0.916 | [33] 0.785 | [13] 0.885 | [34] 0.746 | [16] 0.83

CCOC(=O)COc1nc(-c2cccs2)cc(C(F)(F)F)c1C#N
inactive: [17] 0.995 | [20] 0.97 | [36] 1 | [21] 0.963 | [18] 0.975 | [22] 0.975 | [5] 0.978 | [6] 0.989 | [23] 0.827 | [24] 0.961 | [25] 0.966 | [26] 1.01 | [7] 0.979 | [27] 0.946 | [28] 0.972 | [29] 0.949 | [30] 0.991 | [31] 0.922 | [32] 0.988 | [19] 1.04 | [8] 0.982 | [9] 0.98 | [33] 0.932 | [13] 0.98 | [34] 0.967 | [15] 0.971 | [16] 1.08 | [35] 0.943 | S. cerevisiae strains, strain wild type, hits give low values 0.965

CCCc1cc(=O)c2ccc(O)cc2o1
inactive: [17] 0.975 | [20] 1 | [36] 0.976 | [21] 0.947 | S. cerevisiae deletion strains, locus YDL134C, strain PPH21, hits give low values 0.996 | [18] 0.967 | [22] 1 | [5] 0.969 | [23] 0.919 | [24] 1.03 | [26] 1 | [7] 1.01 | [27] 0.957 | [28] 0.986 | [29] 0.964 | [30] 1.01 | [31] 1.02 | [32] 0.998 | [19] 0.995 | [8] 0.97 | [9] 0.993 | [33] 0.971 | [13] 0.966 | [34] 0.985 | S. cerevisiae deletion strains, locus YOL006C, strain TOP1, hits give low values 0.933 | [15] 1.05 | [16] 0.988 | [35] 0.943

Cc1c(Cc2ccc(F)cc2)c(=O)oc2cc(O)ccc12
inactive: S. cerevisiae deletion strains, locus YAR019C, strain CDC15, hits give low values 0.973 | S. cerevisiae deletion strains, locus YBL105C, strain PKC1, hits give low values 0.986 | S. cerevisiae deletion strains, locus YBR135W, strain CKS1, hits give low values 0.98 | S. cerevisiae deletion strains, locus YBR136W, strain MEC1, hits give low values 0.963 | S. cerevisiae deletion strains, locus YBR160W, strain CDC28, hits give low values 0.981 | S. cerevisiae deletion strains, locus YDL017W, strain CDC7, hits give low values 0.983 | S. cerevisiae deletion strains, locus YDL028C, strain MPS1, hits give low values 0.976 | [21] 0.979 | S. cerevisiae deletion strains, locus YDL108W, strain KIN28, hits give low values 0.978 | S. cerevisiae deletion strains, locus YDL132W, strain cdc53, hits give low values 0.978 | S. cerevisiae deletion strains, locus YDL214C, strain PRR2, hits give low values 0.967 | S. cerevisiae deletion strains, locus YDR052C, strain DBF4, hits give low values 0.987 | S. cerevisiae deletion strains, locus YDR054C, strain cdc34, hits give low values 0.975 | S. cerevisiae deletion strains, locus YDR226W, strain ADK1, hits give low values 0.987 | S. cerevisiae deletion strains, locus YDR477W, strain SNF1, hits give low values 0.971 | S. cerevisiae deletion strains, locus YER123W, strain YCK3, hits give low values 0.99 | S. cerevisiae deletion strains, locus YER133W, strain GLC7, hits give low values 0.977 | S. cerevisiae deletion strains, locus YFL009W, strain cdc4, hits give low values 0.973 | S. cerevisiae deletion strains, locus YFL029C, strain CAK1, hits give low values 0.97 | S. cerevisiae deletion strains, locus YFR003C, strain YPI1, hits give low values 0.985 | S. cerevisiae deletion strains, locus YFR019W, strain FAB1, hits give low values 0.988 | S. cerevisiae deletion strains, locus YFR028C, strain CDC14, hits give low values 0.972 | S. cerevisiae deletion strains, locus YGR040W, strain KSS1, hits give low values 0.954 | S. cerevisiae deletion strains, locus YGR052W, strain FMP48, hits give low values 1.02 | S. cerevisiae deletion strains, locus YGR092W, strain DBF2, hits give low values 0.944 | S. cerevisiae deletion strains, locus YHR079C, strain IRE1, hits give low values 0.91 | S. cerevisiae deletion strains, locus YHR082C, strain KSP1, hits give low values 0.968 | S. cerevisiae deletion strains, locus YHR205W, strain SCH9, hits give low values 0.958 | S. cerevisiae deletion strains, locus YIL147C, strain SLN1, hits give low values 0.983 | S. cerevisiae deletion strains, locus YJL095W, strain BCK1, hits give low values 0.923 | S. cerevisiae deletion strains, locus YJL128C, strain PBS2, hits give low values 0.956 | S. cerevisiae deletion strains, locus YJL157C, strain FAR1, hits give low values 0.966 | S. cerevisiae deletion strains, locus YJR016C, strain ILV3, hits give low values 0.982 | S. cerevisiae deletion strains, locus YJR066W, strain TOR1 (second series), hits give low values 0.976 | S. cerevisiae deletion strains, locus YJR066W, strain TOR1, hits give low values 0.957 | S. cerevisiae deletion strains, locus YKL048C, strain ELM1, hits give low values 0.969 | S. cerevisiae deletion strains, locus YKL067W, strain YNK1, hits give low values 0.979 | S. cerevisiae deletion strains, locus YKL101W, strain HSL1, hits give low values 0.967 | S. cerevisiae deletion strains, locus YKL193C, strain SDS22, hits give low values 0.976 | S. cerevisiae deletion strains, locus YKL203C, strain TOR2, hits give low values 1.01 | S. cerevisiae deletion strains, locus YLR113W, strain HOG1, hits give low values 0.903 | S. cerevisiae deletion strains, locus YLR133W, strain CKI1, hits give low values 0.968 | S. cerevisiae deletion strains, locus YLR403W, strain SFP1, hits give low values 0.969 | S. cerevisiae deletion strains, locus YML070W, strain DAK1, hits give low values 0.999 | S. cerevisiae deletion strains, locus YMR001C, strain CDC5, hits give low values 0.978 | S. cerevisiae deletion strains, locus YMR205C, strain PFK2 (second series), hits give low values 0.974 | S. cerevisiae deletion strains, locus YMR277W, strain FCP1, hits give low values 0.974 | S. cerevisiae deletion strains, locus YNL006W, strain LST8, hits give low values 0.975 | S. cerevisiae deletion strains, locus YNL020C, strain ARK1, hits give low values 0.96 | S. cerevisiae deletion strains, locus YNL161W, strain CBK1, hits give low values 0.974 | S. cerevisiae deletion strains, locus YNL183C, strain NPR1, hits give low values 0.939 | S. cerevisiae deletion strains, locus YNL207W, strain RIO2, hits give low values 0.97 | S. cerevisiae deletion strains, locus YNL222W, strain SSU72, hits give low values 0.976 | S. cerevisiae deletion strains, locus YNL307C, strain MCK1 (second series), hits give low values 0.984 | S. cerevisiae deletion strains, locus YOL078W, strain AVO1, hits give low values 0.973 | S. cerevisiae deletion strains, locus YOL136C, strain PFK27, hits give low values 0.964 | S. cerevisiae deletion strains, locus YOR061W, strain CKA2, hits give low values 0.957 | S. cerevisiae deletion strains, locus YOR119C, strain RIO1, hits give low values 0.977 | S. cerevisiae deletion strains, locus YOR231W, strain MKK1, hits give low values 0.926 | S. cerevisiae deletion strains, locus YOR329C, strain SCD5, hits give low values 0.979 | S. cerevisiae deletion strains, locus YPL031C, strain PHO85, hits give low values 0.947 | S. cerevisiae deletion strains, locus YPL153C, strain RAD53, hits give low values 0.962 | S. cerevisiae deletion strains, locus YPL204W, strain HRR25, hits give low values 0.98 | S. cerevisiae deletion strains, locus YPL209C, strain IPL1, hits give low values 0.982 | S. cerevisiae deletion strains, locus YPL256C, strain CLN2, hits give low values 0.899 | S. cerevisiae deletion strains, locus YPR025C, strain CCL1, hits give low values 0.977 | S. cerevisiae deletion strains, locus YPR106W, strain ISR1, hits give low values 0.984 | S. cerevisiae deletion strains, locus YPR111W, strain DBF20, hits give low values 0.971 | S. cerevisiae deletion strains, strain NNK1, hits give low values 0.984 | S. cerevisiae deletion strains, strain TSCII, hits give low values 0.978
active: [23] 0.83
